Reference: PubChem BioAssay (NCI)
The panel holds about 79,000 compounds, 15% with a hit somewhere; the sample as a whole holds those more often. No stated cut-off is given here; in the data, active means growth inhibition above about 70%; inactive means the rest. Where a SMILES comes first, the peptide text is derived from it. [ ]: non-standard residue; d: D form. Hiv = CC(C)[C@H](O)C(=O)O

Key:
[1] = NCI Yeast Anticancer Drug Screen. Data for the rad50 strain (AID 155);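 further: 0% = growth of vehicle-only cultures of the same strain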; conditions: S. cerevisiae rad50 strain growth inhibition; at 50.0 µM; stronger effect = higher value
Procedure, shortened: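 Relative growth inhibition (compound vs vehicle) was measured in yeast with a defined repair-gene alteration.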

[2] = NCI Yeast Anticancer Drug Screen. Data for the mec2-1 strain (AID 157); conditions: S. cerevisiae mec2-1 strain, at 50.0 µM, stronger effect = higher value
Procedure, shortened: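 Test agents were screened against the mec2-1 yeast strain, with defined DNA repair or cell cycle alteration. Growth was scored as inhibition against vehicle-only controls.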

[3] = NCI Yeast Anticancer Drug Screen. Data for the sgs1 mgt1 strain (AID 161);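 further: 0% = growth of cultures given vehicle only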; conditions: S. cerevisiae sgs1 mgt1 strain, at 50.0 µM, stronger effect = higher value
Procedure, shortened: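 Test agents were incubated with a DNA-repair-mutant yeast strain. Growth was then read and compared against vehicle-treated controls.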

[4] = NCI Yeast Anticancer Drug Screen. Data for the cln2 rad14 strain (AID 165);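 further: 0% = growth equal to vehicle treated cultures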; conditions: S. cerevisiae cln2 rad14 strain, at 50.0 µM, stronger effect = higher value
Procedure, shortened: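 Growth of compound-exposed yeast (cln2 rad14 genotype) measured and expressed as inhibition relative to vehicle.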

[5] = NCI Yeast Anticancer Drug Screen. Data for the bub3 strain (AID 167); conditions: S. cerevisiae bub3 mutant strain, at 50.0 µM, stronger effect = higher value
Procedure, shortened: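 Screening used yeast with an engineered genetic alteration affecting cell cycle control. Compound-exposed cultures were compared with vehicle cultures, and reduced growth was taken as inhibition.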

[6] = NCI Yeast Anticancer Drug Screen. Data for the mlh1 rad18 strain (AID 175); conditions: S. cerevisiae mlh1 rad18 strain growth inhibition; at 50.0 µM; stronger effect = higher value
Procedure, shortened: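 In this whole-cell yeast screen, a strain with altered DNA damage repair is challenged with compound, and its growth is measured against matched vehicle-treated controls.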

Measured: growth inhibition

CC(=O)Nc1ccc(S(=O)(=O)c2ccc(NC(C)=O)s2)s1
inactive: [1] -6.05% | [2] -1.3% | [3] -4.1% | [4] -15.4% | [5] -15.3% | [6] -18.9%

Cc1cc(=O)c(CO)n[nH]1
inactive: [1] 8.75% | [2] 15.2% | [3] 3.7% | [4] 6.8% | [5] 3.45% | [6] 19.5%

CCOc1c(C(=O)O)cnc2ccccc12
inactive: [1] -6.2% | [2] 19.5% | [3] -6.2% | [4] -38.9% | [5] -19.6% | [6] -0.75%

COc1nc2ccccc2c(=O)[nH]1
inactive: [1] -6.7% | [2] -5.2% | [3] -6.05% | [4] 0.1% | [5] 2% | [6] 6.5%

Nc1cc(OCc2ccccc2)ncn1
inactive: [1] 10.6% | [2] 11% | [3] 3.75% | [4] -11.6% | [5] -1.05% | [6] 20.9%

Cc1cccc(Nc2c(C(=O)O)cnc3cc4c(cc23)OCO4)c1
inactive: [1] -3.4% | [2] -4.85% | [3] 3.45% | [4] -49.8% | [5] -5.85% | [6] -6.1%

CCOc1ccccc1/C=C1\CCc2ccccc2C1=O
inactive: [1] 21.6% | [2] 34.8% | [3] 42.7% | [4] 0.4% | [5] 49.9% | [6] 23%

CCCCCCCCCCCC(=O)OCC1OC(n2cc(F)c(=O)[nH]c2=O)C(N)C(OC(=O)CCCCCCCCCCC)C1O (stereo unspecified)
inactive: [1] -9% | [2] -34.9% | [3] -51.6% | [4] 4.2% | [5] -34.9% | [6] -45.5%

O=c1nc2c(c(-c3ccc(Br)cc3)[nH]1)COC/C2=C\c1ccc(Br)cc1
inactive: [1] 31.1% | [2] 17.2% | [3] 35.8% | [4] 8% | [5] 18.1% | [6] 31.3%

S=c1nc[nH]c2c1CN(Cc1ccccc1)CC2
inactive: [1] -43.6% | [2] -2.25% | [3] 4.6% | [4] -23.4% | [5] -4.95% | [6] -6.8%

CCCCCCCCCCCCCC(=O)Oc1ccc([N+](=O)[O-])cc1
inactive: [1] -2.65% | [2] 0.05% | [3] -13.1% | [4] 11.2% | [5] -9.2% | [6] 14.4%

O=C1c2ccccc2S[C@@H](O)[C@@H]2CCCN12
inactive: [1] -31.9% | [2] -13.7% | [3] -64.7% | [4] -13.7% | [5] -41.8% | [6] -41.7%

CCN(CC)CCOC(=O)C(S)(c1ccccc1)C1CCCCC1 (stereo unspecified)
inactive: [1] 13.8% | [2] -7.3% | [3] 1% | [4] -12.8% | [5] -12.7% | [6] 16.9%

O=C(CCCn1ccnc1[N+](=O)[O-])NCCn1cncc1[N+](=O)[O-]
inactive: [1] 0.65% | [2] -8.2% | [3] 5.9% | [4] 7.6% | [5] 0.25% | [6] -9.9%

N#CCc1c(-c2ccccn2)[nH]c2ccccc12
inactive: [1] 9.25% | [2] 1.35% | [3] -3% | [4] 18.8% | [5] -11.2% | [6] 12%

O=c1c2ccccc2c(=O)n2n1C1CCC2C1
inactive: [1] 7.05% | [2] -0.55% | [3] -7.9% | [4] -3.75% | [5] 1.85% | [6] -6.15%

CC(C)(c1ccc(O)c(Cl)c1)c1cc(Cl)c(O)c(S(=O)(=O)O)c1
inactive: [1] 10.8% | [2] 4.8% | [3] 27.2% | [4] 22.3% | [5] 1.15% | [6] -11.2%

C(=Nc1ccc(N2CCOCC2)cc1)c1ccc2c(c1)OCO2
inactive: [1] -15.4% | [2] -7% | [3] -15.2% | [4] -49.5% | [5] -21.7% | [6] -22%

CC(=O)Nc1ccc(S(=O)(=O)O)nc1
inactive: [1] 0.45% | [2] 5.15% | [3] -6.8% | [4] 16.8% | [5] 7.65% | [6] -6.9%

CCOC(=O)CCC1(C(=O)OCC)CCCC1=O (stereo unspecified)
inactive: [1] -12.9% | [2] -21.3% | [3] -27.4% | [4] -9.7% | [5] 10.6% | [6] -19.3%

COc1ccc2nc3ccccc3c(NCCCN(C)C)c2c1
inactive: [1] 33.7% | [2] 41.1% | [3] 36.5% | [4] 60.1% | [5] 6.65% | [6] 12.3%

O=C(CC[N+](=O)[O-])OCC1OC(OC(=O)CC[N+](=O)[O-])C(O)C(O)C1O (stereo unspecified)
inactive: [1] 23% | [2] 0.85% | [3] 28.4% | [4] 34.1% | [5] 14.8% | [6] 38.8%

O=c1[nH]nc(Cc2ccc(Cl)cc2)n1O
inactive: [1] 3.3% | [2] 5.3% | [3] 0.1% | [4] -26.6% | [5] -13.5% | [6] 1.65%

COc1ccc(/C=N/NS(=O)(=O)c2ccc(/C=C3\NC(=O)N(C)C3=O)cc2)cc1
inactive: [1] -10.5% | [2] 22.1% | [3] -21.9% | [4] 6.5% | [5] -23.7% | [6] 27.1%

N#Cc1cnn(-c2ccc([N+](=O)[O-])cc2)c1N
inactive: [1] 14.8% | [2] -16.6% | [3] 3.85% | [4] -26.6% | [5] 1.7% | [6] 20.5%

CN(Nc1c([N+](=O)[O-])cc([N+](=O)[O-])cc1[N+](=O)[O-])c1ccc2ccccc2c1
inactive: [1] 14.2% | [2] 7.3% | [3] 21.4% | [4] 24.2% | [5] 7.2% | [6] 8.35%

CN(C)C(=N/O)/C(=N\O)N(C)C
inactive: [1] -5.05% | [2] -25% | [3] -23.1% | [4] -6.35% | [5] -23.8% | [6] -0.2%

COc1cc(NCC(C#N)C#N)ccc1N=Nc1ccc([N+](=O)[O-])cc1
inactive: [1] 25.9% | [2] 26.4% | [3] 10.5% | [4] 18.8% | [5] 12.7% | [6] 48.9%

CCC(O)CNCc1ccnc2ccc(OC)cc12 (stereo unspecified)
inactive: [1] 3.3% | [2] 2.9% | [3] 0.45% | [4] -45.4% | [5] -4.1% | [6] -12.1%

CC(C)c1ccc(/C=C2\CCC/C(=C\c3ccc(C(C)C)cc3)C2=O)cc1
inactive: [1] -6.7% | [2] -17.1% | [3] 9.5% | [4] -12.2% | [5] -20.4% | [6] -3.5%

CNC(=O)c1ccccc1Cl
inactive: [1] -0.55% | [2] 6.9% | [3] 10.8% | [4] 4.65% | [5] 3.9% | [6] 19.2%

CCCCCCCC(=O)OCC1OC(n2cc(F)c(=O)[nH]c2=O)C(NC(=O)OCc2ccccc2)C(OC(=O)CCCCCCC)C1O (stereo unspecified)
inactive: [1] 20.2% | [2] 4.05% | [3] 13.4% | [4] 14.3% | [5] 0.35% | [6] 38.3%

CC(C)[C@@H]1OC(=O)[C@@H](C)NC(=O)[C@@H]2CCCN2C1=O (cyclo([Hiv]-Pro-[dA]))
inactive: [1] -38.2% | [2] -6.75% | [3] -15.1% | [4] 5.95% | [5] -22.6% | [6] -16.4%

CCCCOCCOC(=O)CCCCCC1C=CCCC1 (stereo unspecified)
inactive: [1] 10.8% | [2] 8.4% | [3] 8.65% | [4] -18.6% | [5] -8.35% | [6] 4.95%

O=C(O)C1=C(c2ccccc2)C=C(c2ccccc2)C1
inactive: [1] 0% | [2] 0.2% | [3] 12.8% | [4] -33% | [5] 48% | [6] 28.9%

O=C1CSC(c2ccccn2)N1CCN1C(=O)CSC1c1ccccn1 (stereo unspecified)
inactive: [1] 7.4% | [2] -0.85% | [3] -15.9% | [4] -4.35% | [5] -8.05% | [6] 6.65%

CCCC(O)c1ccccc1Cl (stereo unspecified)
inactive: [1] 21.8% | [2] 18.9% | [3] 24.9% | [4] 16% | [5] -28.4% | [6] 5.3%

CC1OC(O[C@@H]2OC=C(C=O)[C@@]3(O)CC[C@H](C)[C@@H]23)C(O)C(O)C1O (stereo partly specified)
inactive: [1] 16.2% | [2] -10.4% | [3] 9.1% | [4] 7.6% | [5] -6.1% | [6] -39.2%

Cc1ccccc1C(C#N)/C(=N/NC(N)=S)C(=O)Nc1c(C)cccc1C (stereo unspecified)
inactive: [1] -36.5% | [2] -27.7% | [3] 2.5% | [4] -12.4% | [5] -17.2% | [6] -31.1%

Cc1ccc(NC(=O)CNc2ccc3c(c2)Cc2ccccc2-3)cc1
inactive: [1] -1.05% | [2] 14.6% | [3] 24.9% | [4] -37.5% | [5] 34.5% | [6] 27.2%

O=c1cnc(=O)[nH][nH]1
inactive: [1] -12.4% | [2] -17.2% | [3] -7% | [4] -18.1% | [5] 5.7% | [6] -5.4%
